Experimental data published in PubChem BioAssay (NCATS).
Inconclusive results are not listed. Activity calls are given as the source filed them. Calls come from the whole dose curve; as a rule, active = well fitted curve in the direction sought with a large enough effect; inconclusive = small, poorly fitted or top-dose-only effect, or another doubt; inactive = no such curve, though single readings can be large; an effect the other way counts as inactive or inconclusive.

Legend:
[1] = Quantitative High-Throughput drug screen in 47 multiple myeloma cell lines against the NCATS MIPE library collection: KMS26_JCRB cell viability assay (AID 1918975); note: nearly all actives have a fitted effect of over 45% in size
Summary of the method: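 Approved and investigational drugs from MIPE 4.0 were added by pin tool to 500 cells per well. After 48 hours at 37C, ATP-based CellTiter-Glo luminescence indicated remaining viability.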

[2] = Quantitative High-Throughput drug screen in 47 multiple myeloma cell lines against the NCATS MIPE library collection: MOLP8_DSMZ cell viability assay (AID 1918977); note: nearly all actives have a fitted effect of over 45% in size; note: potency is the fitted concentration of half-maximal effect
Summary of the method: (§1)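 500 cells/well per myeloma line exposed to pinned MIPE 4.0 compounds for 48 h at 37 °C, 5% CO2. Viability read as ATP by CellTiter-Glo luminescence, normalised to DMSO-only (100%) and media-only (0%) wells.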

[3] = Quantitative High-Throughput drug screen in 47 multiple myeloma cell lines against the NCATS MIPE library collection: MM1R_ATCC cell viability assay (AID 1918981); note: nearly all actives have a fitted effect of over 35% in size; note: potency is the fitted concentration of half-maximal effect
Summary of the method: as §1

[4] = Quantitative High-Throughput drug screen in 47 multiple myeloma cell lines against the NCATS MIPE library collection: LP1_DSMZ cell viability assay (AID 1918982); note: nearly all actives have a fitted effect of over 35% in size
Summary of the method: as §1

[5] = Quantitative High-Throughput drug screen in 47 multiple myeloma cell lines against the NCATS MIPE library collection: KMS34_JCRB cell viability assay (AID 1918985); note: nearly all actives have a fitted effect of over 40% in size
Summary of the method: as §1

[6] = Quantitative High-Throughput drug screen in 47 multiple myeloma cell lines against the NCATS MIPE library collection: OCIMY5_PLB cell viability assay (AID 1918988); note: nearly all actives have a fitted effect of over 65% in size; note: potency is the fitted concentration of half-maximal effect
Summary of the method: as §1

[7] = Quantitative High-Throughput drug screen in 47 multiple myeloma cell lines against the NCATS MIPE library collection: SKMM1_PLB cell viability assay (AID 1919863); details: SKMM1 myeloma viability, CellTiter-Glo ATP, 48 h; viability: active compounds read low; note: nearly all actives have a fitted effect of over 35% in size; note: potency is the fitted concentration of half-maximal effect; for viability: series mostly up to about 46 µM
Summary of the method: as §1

[8] = Quantitative High-Throughput drug screen in 47 multiple myeloma cell lines against the NCATS MIPE library collection: U266_ATCC cell viability assay (AID 1919864); note: nearly all actives have a fitted effect of over 35% in size; note: potency is the fitted concentration of half-maximal effect
Summary of the method: as §1

[9] = Quantitative High-Throughput drug screen in 47 multiple myeloma cell lines against the NCATS MIPE library collection: VP6_DJ cell viability assay (AID 1919867); note: nearly all actives have a fitted effect of over 40% in size; note: potency is the fitted concentration of half-maximal effect
Summary of the method: as §1

[10] = Quantitative High-Throughput drug screen in 47 multiple myeloma cell lines against the NCATS MIPE library collection: OCIMY1_PLB cell viability assay (AID 1918979)
Summary of the method: as §1

[11] = Quantitative High-Throughput drug screen in 47 multiple myeloma cell lines against the NCATS MIPE library collection: KMS28PE_JCRB cell viability assay (AID 1918983); note: nearly all actives have a fitted effect of over 35% in size; note: potency is the fitted concentration of half-maximal effect
Summary of the method: as §1

[12] = Quantitative High-Throughput drug screen in 47 multiple myeloma cell lines against the NCATS MIPE library collection: OPM1_PLB cell viability assay (AID 1918989); note: nearly all actives have a fitted effect of over 40% in size; note: potency is the fitted concentration of half-maximal effect
Summary of the method: as §1

[13] = Quantitative High-Throughput drug screen in 47 multiple myeloma cell lines against the NCATS MIPE library collection: XG6_PLB cell viability assay (AID 1919865); note: nearly all actives have a fitted effect of over 40% in size; note: potency is the fitted concentration of half-maximal effect
Summary of the method: as §1

[14] = Quantitative High-Throughput drug screen in 47 multiple myeloma cell lines against the NCATS MIPE library collection: XG1_PLB cell viability assay (AID 1919866); note: nearly all actives have a fitted effect of over 35% in size; note: potency is the fitted concentration of half-maximal effect
Summary of the method: as §1

[15] = Quantitative High-Throughput drug screen in 47 multiple myeloma cell lines against the NCATS MIPE library collection: MMM1_PLB cell viability assay (AID 1918976); note: nearly all actives have a fitted effect of over 35% in size; note: potency is the fitted concentration of half-maximal effect
Summary of the method: as §1

[16] = Quantitative High-Throughput drug screen in 47 multiple myeloma cell lines against the NCATS MIPE library collection: MM1S_ATCC cell viability assay (AID 1918980); note: nearly all actives have a fitted effect of over 45% in size; note: potency is the fitted concentration of half-maximal effect
Summary of the method: as §1

[17] = Quantitative High-Throughput drug screen in 47 multiple myeloma cell lines against the NCATS MIPE library collection: NCIH929_DSMZ cell viability assay (AID 1918978); note: nearly all actives have a fitted effect of over 35% in size; note: potency is the fitted concentration of half-maximal effect
Summary of the method: as §1

[18] = Quantitative High-Throughput drug screen in 47 multiple myeloma cell lines against the NCATS MIPE library collection: L363_DSMZ cell viability assay (AID 1918984); note: nearly all actives have a fitted effect of over 40% in size; note: potency is the fitted concentration of half-maximal effect
Summary of the method: as §1

[19] = Quantitative High-Throughput drug screen in 47 multiple myeloma cell lines against the NCATS MIPE library collection: OCIMY7_PLB cell viability assay (AID 1918987); note: series mostly up to about 46 µM; nearly all actives have a fitted effect of over 65% in size
Summary of the method: as §1

CC(C)(Sc1cc(C(C)(C)C)c(O)c(C(C)(C)C)c1)Sc1cc(C(C)(C)C)c(O)c(C(C)(C)C)c1
active: Potency [8] 3.32 µM | Potency [9] 18.7 µM
inactive: Potency [1] | Potency [2] | Potency [3] | Potency [4] | Potency [5] | Potency [6] | viability [7] 149%

O=C(N[C@H](CO)[C@H](O)c1ccc([N+](=O)[O-])cc1)C(Cl)Cl
inactive: Potency [1] | Potency [2] | Potency [10] | Potency [3] | Potency [4] | Potency [11] | Potency [5] | Potency [12] | viability [7] 115% | Potency [13] | Potency [14]

COc1cc2ncnc(Nc3cccc(Cl)c3)c2cc1OC
inactive: Potency [4]
active: Potency [15] 11.8 µM | Potency [2] 20.9 µM | Potency [16] 0.0743 µM | Potency [3] 20.9 µM | Potency [11] 26.4 µM | Potency [6] 0.264 µM | Potency [12] 20.9 µM | Potency [8] 0.132 µM

COc1cnc(NS(=O)(=O)c2ccc(N)cc2)nc1
active: Potency [9] 20.9 µM
inactive: Potency [1] | Potency [2] | Potency [10] | Potency [3] | Potency [5] | Potency [6] | viability [7] 141% | Potency [8]

CC1CC2C3CCC4=CC(=O)C=C[C@]4(C)[C@@]3(F)[C@@H](O)C[C@]2(C)[C@@]1(O)C(=O)CO (some centres undefined)
active: Potency [15] 0.0264 µM | Potency [2] 0.935 µM | Potency [17] 0.0526 µM | Potency [16] 0.59 µM | Potency [11] 0.0935 µM | Potency [6] 2.64 µM | Potency [12] 2.35 µM | Potency [9] 0.209 µM
inactive: Potency [3] | Potency [13] | Potency [14]

CCC(=O)O[C@]1(C(=O)CCl)[C@@H](C)C[C@H]2[C@@H]3CCC4=CC(=O)C=C[C@]4(C)[C@@]3(F)[C@@H](O)C[C@@]21C
inactive: Potency [1] | Potency [2] | Potency [17] | Potency [10] | Potency [3] | Potency [11] | Potency [5] | Potency [12] | viability [7] 109% | Potency [13] | Potency [14]
active: Potency [18] 0.0093 µM | Potency [6] 1.32 µM | Potency [9] 0.0332 µM

CCOC(=O)c1ccc(OC(=O)CCCCCN=C(N)N)cc1
inactive: Potency [2] | Potency [17] | Potency [10] | Potency [3] | Potency [4] | Potency [18] | Potency [5] | Potency [12] | viability [7] 127% | Potency [8] | Potency [13] | Potency [14] | Potency [9]

COC(=O)Nc1nc2ccc(S(=O)c3ccccc3)cc2[nH]1 (centres undefined)
active: Potency [6] 16.6 µM | Potency [13] 9.35 µM | Potency [14] 8.33 µM | Potency [9] 13.2 µM
inactive: Potency [15]

CN(C)CCc1c[nH]c2ccc(C[C@H]3COC(=O)N3)cc12
active: Potency [13] 3.32 µM
inactive: Potency [10] | Potency [3] | Potency [4] | Potency [18] | Potency [5] | Potency [19] | Potency [6] | viability [7] 104% | Potency [14] | Potency [9]

O=c1oc2c(O)c(O)cc3c(=O)oc4c(O)c(O)cc1c4c23
inactive: Potency [17] | Potency [10] | Potency [3] | Potency [11] | Potency [12] | Potency [8] | Potency [14]

CCn1cc(C(=O)O)c(=O)c2cc(F)c(N3CCN(C)CC3)cc21
active: Potency [18] 5.26 µM | Potency [7] 5.26 µM
inactive: Potency [2] | Potency [3] | Potency [4] | Potency [11] | Potency [6] | Potency [8] | Potency [14] | Potency [9]

O[C@@H](CNC[C@H](O)[C@H]1CCc2cc(F)ccc2O1)[C@@H]1CCc2cc(F)ccc2O1
active: Potency [15] 23.5 µM | Potency [3] 26.4 µM | Potency [18] 16.6 µM | Potency [6] 20.9 µM | Potency [12] 26.4 µM | Potency [7] 18.7 µM | Potency [8] 26.4 µM | Potency [13] 13.2 µM | Potency [14] 20.9 µM | Potency [9] 14.8 µM

COc1c(N2CCNC(C)C2)c(F)cc2c(=O)c(C(=O)O)cn(C3CC3)c12 (centres undefined)
inactive: Potency [2] | Potency [10] | Potency [16] | Potency [4] | Potency [11] | Potency [6] | viability [7] 135% | Potency [8] | Potency [13] | Potency [14]

CN1CCN(c2c(F)cc3c(=O)c(C(=O)O)cn(CCF)c3c2F)CC1
inactive: Potency [2] | Potency [17] | Potency [3] | Potency [4] | Potency [11] | Potency [18] | Potency [12] | Potency [14]

O=c1cc(O)c(Cl)c[nH]1
inactive: Potency [2] | Potency [17] | Potency [10] | Potency [4] | Potency [5] | Potency [12]
active: Potency [16] 3.72 µM | Potency [18] 2.35 µM | Potency [8] 5.9 µM | Potency [13] 1.87 µM | Potency [14] 3.72 µM | Potency [9] 0.132 µM

O=C(O)c1ccc(-n2nc(-c3ccccc3O)nc2-c2ccccc2O)cc1
active: Potency [12] 23.5 µM | Potency [13] 20.9 µM | Potency [9] 16.6 µM

CCCCS(=N)(=O)CCC(N)C(=O)O (centres undefined)
active: Potency [14] 13.2 µM | Potency [9] 7.43 µM
inactive: Potency [2] | Potency [17] | Potency [10] | Potency [16] | Potency [3] | Potency [4] | Potency [8]

CC(=O)[C@H]1CC[C@H]2[C@@H]3CC=C4C[C@@H](O)CC[C@]4(C)[C@H]3CC[C@]12C
inactive: Potency [17] | Potency [10] | Potency [16] | Potency [4] | Potency [12] | viability [7] 123% | Potency [13] | Potency [14]
